According to the supplement of paper PMC10849652:
Targets with a hit are over-represented here; the source holds about 8,800 in all. About 0.5% of all pairs of compound and target were hits.

Columns and labels:
Test in all cases: log2 fold change, soluble protein after heating vs DMSO (PISA); higher = thermal stabilisation; K562 lysate, 10 uM; active = over 0.2 and 3.5 SD of the protein, either way, in both replicates (recomputed)
[1] = compound: C1=CC=C(C=C1)[C@H](COC2=CC3=C(C=C2)NC(=O)N3)NC(=O)C4=CC=CN(C4=O)CC5=CC(=C(C=C5)F)F
Procedure, shortened: (§1)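 A 30 min treatment with 10 μM compound was applied to crude K562 extract at 1 mg/mL protein in PBS pH 7.4 with 1 mM MgCl2. Heating for 3 min spanned 48°C-58°C, after which aliquots were pooled, adjusted to 0.5% NP-40 at 4°C and spun at 21,000xg for 90 min. TMTpro 16plex LC-MS/MS of the supernatant, with channel sums equalised, gave values recorded as log-two fold change in thermal stability against solvent controls, from duplicates.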

[2] = compound: CC1=C(SC2=C1C(=N[C@H](C3=NN=C(N32)C)CC(=O)N)C4=CC=C(C=C4)Cl)C
Procedure, shortened: as §1

[3] = compound: CC1=C2C(=CC=C1)N=C(N(C2=O)C3=CC=CC=C3C)CN4C=NC5=C(N=CN=C54)N
Procedure, shortened: as §1

[4] = compound: Cc1sc2c(c1C)C(c1ccc(Cl)cc1)=N[C@@H](CC(=O)OC(C)(C)C)c1nnc(C)n1-2
Procedure, shortened: as §1

[5] = compound: c1ccc([C@@H]2C[C@H]2NC2CCNCC2)cc1
Procedure, shortened: as §1

Measured: log2 fold change

GLUD2 (UniProt P49448)
inactive: [1] -0.001 | [2] 0.031 | [3] 0.265 | [4] 0.019 | [5] 0.022

HLCS (UniProt P50747)
Chain of UniProt P50747 (P50747 whole entry, looked up): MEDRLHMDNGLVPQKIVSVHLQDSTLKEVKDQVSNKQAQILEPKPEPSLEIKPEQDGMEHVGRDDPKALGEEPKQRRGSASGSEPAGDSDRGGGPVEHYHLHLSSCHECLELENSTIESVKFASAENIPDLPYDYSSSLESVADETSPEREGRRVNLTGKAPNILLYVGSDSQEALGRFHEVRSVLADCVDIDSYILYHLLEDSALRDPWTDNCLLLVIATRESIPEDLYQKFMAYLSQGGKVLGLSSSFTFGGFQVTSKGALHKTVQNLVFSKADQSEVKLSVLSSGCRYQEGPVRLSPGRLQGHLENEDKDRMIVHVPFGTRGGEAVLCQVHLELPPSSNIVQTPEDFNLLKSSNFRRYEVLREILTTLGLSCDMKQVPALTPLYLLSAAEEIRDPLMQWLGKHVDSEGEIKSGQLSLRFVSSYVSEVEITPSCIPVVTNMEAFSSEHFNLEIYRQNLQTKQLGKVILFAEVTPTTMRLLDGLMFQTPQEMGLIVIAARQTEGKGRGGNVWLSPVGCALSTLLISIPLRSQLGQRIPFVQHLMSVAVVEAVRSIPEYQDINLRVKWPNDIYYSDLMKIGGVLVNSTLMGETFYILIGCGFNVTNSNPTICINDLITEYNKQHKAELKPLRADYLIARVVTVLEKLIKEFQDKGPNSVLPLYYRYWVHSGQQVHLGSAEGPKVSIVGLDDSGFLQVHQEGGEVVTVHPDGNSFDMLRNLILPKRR
inactive: [1] -0.027 | [2] 0.027 | [3] 0.011 | [4] -0.006 | [5] 0.038

ITPKA (UniProt P23677)
Chain of UniProt P23677 (P23677 whole entry, looked up): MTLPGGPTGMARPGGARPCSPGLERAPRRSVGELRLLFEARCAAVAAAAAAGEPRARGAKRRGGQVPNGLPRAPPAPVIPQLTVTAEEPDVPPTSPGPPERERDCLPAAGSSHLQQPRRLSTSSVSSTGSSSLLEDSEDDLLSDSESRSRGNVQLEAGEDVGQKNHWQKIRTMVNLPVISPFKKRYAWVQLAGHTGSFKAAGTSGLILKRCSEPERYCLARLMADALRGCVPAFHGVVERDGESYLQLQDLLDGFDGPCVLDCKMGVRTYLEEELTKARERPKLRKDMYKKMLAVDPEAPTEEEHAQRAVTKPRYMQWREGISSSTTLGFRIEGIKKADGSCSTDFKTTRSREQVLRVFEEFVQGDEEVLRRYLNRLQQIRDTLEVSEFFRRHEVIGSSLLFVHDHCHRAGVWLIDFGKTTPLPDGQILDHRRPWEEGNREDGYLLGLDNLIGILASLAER
inactive: [1] -0.022 | [2] 0.006 | [3] -0.017 | [4] -0.012 | [5] -0.013

HAUS6 (UniProt Q7Z4H7)
inactive: [1] 0 | [2] -0.012 | [3] 0.021 | [4] 0.005 | [5] 0.041

GTF3C5 isoform 3 (UniProt Q9Y5Q8)
Chain of UniProt Q9Y5Q8 (Q9Y5Q8 whole entry, looked up): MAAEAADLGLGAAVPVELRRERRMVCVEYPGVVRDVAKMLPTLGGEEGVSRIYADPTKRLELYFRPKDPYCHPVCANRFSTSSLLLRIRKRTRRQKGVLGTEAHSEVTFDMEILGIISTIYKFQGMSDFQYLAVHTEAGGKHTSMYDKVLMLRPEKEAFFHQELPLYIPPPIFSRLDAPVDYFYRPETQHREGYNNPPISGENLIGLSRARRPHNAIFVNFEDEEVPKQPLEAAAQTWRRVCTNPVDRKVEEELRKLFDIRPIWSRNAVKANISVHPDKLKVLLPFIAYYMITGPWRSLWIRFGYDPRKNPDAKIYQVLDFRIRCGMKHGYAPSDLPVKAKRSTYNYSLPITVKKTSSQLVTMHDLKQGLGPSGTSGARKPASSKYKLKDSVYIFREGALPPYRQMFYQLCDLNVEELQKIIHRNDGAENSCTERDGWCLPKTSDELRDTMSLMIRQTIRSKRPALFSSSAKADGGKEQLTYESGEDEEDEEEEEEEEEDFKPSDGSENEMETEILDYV
inactive: [1] -0.024 | [2] 0.001 | [3] 0.019 | [4] 0.056 | [5] 0.016

GTF2H1 (UniProt P32780)
inactive: [1] 0.006 | [2] -0.035 | [3] 0.089 | [4] 0.025 | [5] 0.006

HS1BP3 (UniProt Q53T59)
Chain of UniProt Q53T59 (Q53T59 whole entry, looked up): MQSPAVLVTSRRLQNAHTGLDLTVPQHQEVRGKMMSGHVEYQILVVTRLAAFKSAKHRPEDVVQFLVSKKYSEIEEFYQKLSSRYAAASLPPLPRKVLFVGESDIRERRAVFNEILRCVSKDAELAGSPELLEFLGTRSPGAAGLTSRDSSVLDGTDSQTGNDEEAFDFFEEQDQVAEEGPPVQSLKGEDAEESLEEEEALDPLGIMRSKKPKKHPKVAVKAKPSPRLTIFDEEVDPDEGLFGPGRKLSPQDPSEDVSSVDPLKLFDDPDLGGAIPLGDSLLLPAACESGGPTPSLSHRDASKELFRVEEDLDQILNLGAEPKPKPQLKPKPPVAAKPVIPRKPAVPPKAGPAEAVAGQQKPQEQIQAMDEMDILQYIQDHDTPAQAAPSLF
inactive: [1] 0.018 | [2] -0.03 | [3] -0.073 | [4] 0.004 | [5] -0.053

HDGFL2 isoform 2 (UniProt Q7Z4V5)
inactive: [1] 0.051 | [2] -0.014 | [3] 0.01 | [4] -0.076 | [5] -0.212

IGF2BP2 (UniProt Q9Y6M1)
inactive: [1] -0.041 | [2] -0.004 | [3] 0.012 | [4] 0.022 | [5] 0.008

IMPACT (UniProt Q9P2X3)
inactive: [1] 0.093 | [2] -0.07 | [3] -0.18 | [4] -0.067 | [5] -0.13

GSTCD (UniProt Q8NEC7)
inactive: [1] -0.048 | [2] -0.048 | [3] -0.076 | [4] -0.055 | [5] 0.007

GORASP1 (UniProt Q9BQQ3)
inactive: [3] -0.049 | [4] -0.031 | [5] 0.042

HMGA1 isoform 2 (UniProt P17096)
Chain of UniProt P17096 (P17096 whole entry, looked up): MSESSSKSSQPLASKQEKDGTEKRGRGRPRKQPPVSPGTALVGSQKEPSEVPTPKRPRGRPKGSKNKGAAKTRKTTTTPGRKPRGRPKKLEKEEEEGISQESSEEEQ
inactive: [4] 0.055 | [5] 0.419

GMPS (UniProt P49915)
inactive: [1] -0.014 | [2] -0.001 | [3] 0.02 | [4] 0.019 | [5] 0.088

HYDIN (UniProt Q4G0P3)
inactive: [3] -0.069 | [4] -0.078

GPLD1 (UniProt P80108)
inactive: [4] 0.209

GNB4 (UniProt Q9HAV0)
Chain of UniProt Q9HAV0 (Q9HAV0 whole entry, looked up): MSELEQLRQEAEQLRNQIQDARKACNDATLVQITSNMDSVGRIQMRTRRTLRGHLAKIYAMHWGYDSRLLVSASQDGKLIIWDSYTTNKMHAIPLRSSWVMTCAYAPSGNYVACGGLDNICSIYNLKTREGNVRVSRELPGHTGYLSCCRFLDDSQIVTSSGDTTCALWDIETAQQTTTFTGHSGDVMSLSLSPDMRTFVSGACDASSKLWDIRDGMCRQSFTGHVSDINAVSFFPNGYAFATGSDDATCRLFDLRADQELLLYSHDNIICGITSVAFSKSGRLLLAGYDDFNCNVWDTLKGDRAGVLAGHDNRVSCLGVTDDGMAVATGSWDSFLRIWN
inactive: [1] 0.162 | [2] -0.074 | [4] 0.031 | [5] -0.05

KCT2 (UniProt Q8NC54)
Chain of UniProt Q8NC54 (Q8NC54 whole entry, looked up): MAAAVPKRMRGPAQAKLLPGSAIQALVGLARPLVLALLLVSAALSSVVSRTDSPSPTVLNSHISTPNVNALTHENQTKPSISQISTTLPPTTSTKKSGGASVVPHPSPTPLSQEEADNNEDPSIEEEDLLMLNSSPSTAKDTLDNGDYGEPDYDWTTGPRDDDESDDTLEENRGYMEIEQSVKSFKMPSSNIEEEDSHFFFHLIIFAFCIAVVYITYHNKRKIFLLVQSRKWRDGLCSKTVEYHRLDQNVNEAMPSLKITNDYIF
inactive: [1] 0.069 | [2] -0.008 | [3] -0.05 | [4] -0.033 | [5] -0.173

IPP (UniProt Q9Y573)
Chain of UniProt Q9Y573 (Q9Y573 whole entry, looked up): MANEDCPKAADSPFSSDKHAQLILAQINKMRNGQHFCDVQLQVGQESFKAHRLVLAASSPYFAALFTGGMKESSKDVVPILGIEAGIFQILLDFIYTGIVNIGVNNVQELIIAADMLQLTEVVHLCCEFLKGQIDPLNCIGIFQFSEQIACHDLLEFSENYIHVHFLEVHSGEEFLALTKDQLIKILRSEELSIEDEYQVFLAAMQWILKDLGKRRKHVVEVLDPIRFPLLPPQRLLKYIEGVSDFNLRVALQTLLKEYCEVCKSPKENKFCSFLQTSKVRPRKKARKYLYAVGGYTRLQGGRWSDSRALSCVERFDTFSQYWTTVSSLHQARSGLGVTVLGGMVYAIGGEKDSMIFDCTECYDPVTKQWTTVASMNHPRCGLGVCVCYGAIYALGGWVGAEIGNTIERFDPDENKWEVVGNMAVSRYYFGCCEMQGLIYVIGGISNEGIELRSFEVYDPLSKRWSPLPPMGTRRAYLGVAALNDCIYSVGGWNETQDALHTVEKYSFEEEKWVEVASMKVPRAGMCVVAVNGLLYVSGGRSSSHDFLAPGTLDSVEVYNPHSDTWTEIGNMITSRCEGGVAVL
inactive: [3] -0.009 | [4] -0.099 | [5] 0.02

H3-3A (UniProt P84243)
inactive: [1] 0.059 | [2] 0.016 | [3] 0.024 | [5] -0.004

ITGB1BP2 (UniProt Q9UKP3)
Chain of UniProt Q9UKP3 (Q9UKP3 whole entry, looked up): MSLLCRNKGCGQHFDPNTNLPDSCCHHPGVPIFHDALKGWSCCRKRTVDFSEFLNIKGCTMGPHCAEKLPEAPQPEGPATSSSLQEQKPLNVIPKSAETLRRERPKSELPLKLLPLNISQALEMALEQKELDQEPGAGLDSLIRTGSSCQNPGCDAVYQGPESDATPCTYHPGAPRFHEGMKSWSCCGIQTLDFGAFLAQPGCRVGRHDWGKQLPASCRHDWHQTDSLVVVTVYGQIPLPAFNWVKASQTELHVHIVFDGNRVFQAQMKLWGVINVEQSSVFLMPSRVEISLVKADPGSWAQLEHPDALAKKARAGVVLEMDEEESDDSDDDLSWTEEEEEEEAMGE
inactive: [3] 0.116 | [4] 0.083 | [5] -0.029

IMPDH2 (UniProt P12268)
inactive: [1] 0 | [2] -0.014 | [3] -0.007 | [4] 0.045 | [5] 0.017

KDM6A (UniProt O15550)
inactive: [1] -0.024 | [2] -0.019 | [3] 0.049 | [4] -0.03 | [5] 0.008

ITPR2 (UniProt Q14571)
inactive: [4] -0.171

JAK3 (UniProt P52333)
Chain of UniProt P52333 (P52333 whole entry, looked up): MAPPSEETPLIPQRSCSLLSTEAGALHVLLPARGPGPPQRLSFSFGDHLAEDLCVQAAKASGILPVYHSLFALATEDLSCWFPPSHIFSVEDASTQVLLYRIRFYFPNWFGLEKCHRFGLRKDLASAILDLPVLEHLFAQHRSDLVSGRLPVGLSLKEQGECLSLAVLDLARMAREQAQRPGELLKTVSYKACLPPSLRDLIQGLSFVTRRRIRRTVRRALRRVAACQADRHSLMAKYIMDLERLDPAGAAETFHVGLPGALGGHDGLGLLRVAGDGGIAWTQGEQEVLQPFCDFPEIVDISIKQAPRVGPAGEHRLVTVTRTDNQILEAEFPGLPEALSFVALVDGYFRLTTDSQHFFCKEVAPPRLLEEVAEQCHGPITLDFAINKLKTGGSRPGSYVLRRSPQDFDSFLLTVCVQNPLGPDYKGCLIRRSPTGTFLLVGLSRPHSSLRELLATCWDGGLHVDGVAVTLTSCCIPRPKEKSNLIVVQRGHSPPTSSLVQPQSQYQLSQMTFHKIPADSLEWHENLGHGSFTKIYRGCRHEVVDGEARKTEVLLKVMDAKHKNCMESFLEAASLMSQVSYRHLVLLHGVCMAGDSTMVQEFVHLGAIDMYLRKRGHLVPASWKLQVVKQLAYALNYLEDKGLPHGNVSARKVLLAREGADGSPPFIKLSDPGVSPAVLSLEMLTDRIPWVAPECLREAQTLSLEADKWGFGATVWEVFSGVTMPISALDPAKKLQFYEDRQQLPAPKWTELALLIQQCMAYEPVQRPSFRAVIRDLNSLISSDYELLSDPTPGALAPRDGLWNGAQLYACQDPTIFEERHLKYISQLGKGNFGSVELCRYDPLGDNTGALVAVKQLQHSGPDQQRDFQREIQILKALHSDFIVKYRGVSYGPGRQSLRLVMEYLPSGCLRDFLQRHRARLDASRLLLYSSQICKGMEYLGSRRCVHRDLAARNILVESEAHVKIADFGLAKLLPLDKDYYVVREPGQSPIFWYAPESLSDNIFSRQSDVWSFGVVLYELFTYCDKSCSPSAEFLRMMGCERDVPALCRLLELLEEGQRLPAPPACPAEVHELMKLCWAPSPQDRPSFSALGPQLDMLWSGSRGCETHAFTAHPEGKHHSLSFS
inactive: [1] 0.031 | [2] -0.051 | [3] -0.129 | [5] 0.254
